# HPGD inh = inhibitors of human 15-hydroxyprostaglandin dehydrogenase (HPGD); P15428; purified HPGD, NADH fluorescence kinetic, PGE2 substrate; Potency, µM, without a hit: at the top dose activity change, negative = inhibition, actives largely listed as inhibitors; 150,000 tested, 4.3% active; note: potency is the fitted concentration of half-maximal effect
# Target sequence (P15428 whole entry, looked up): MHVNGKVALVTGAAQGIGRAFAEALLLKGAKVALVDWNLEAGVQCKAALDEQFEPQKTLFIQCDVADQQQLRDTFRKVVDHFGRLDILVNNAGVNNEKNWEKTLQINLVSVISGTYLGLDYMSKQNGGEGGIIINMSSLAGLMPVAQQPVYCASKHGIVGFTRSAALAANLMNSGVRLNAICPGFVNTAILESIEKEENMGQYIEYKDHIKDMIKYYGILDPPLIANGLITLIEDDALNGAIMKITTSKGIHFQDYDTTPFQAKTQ
#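 20 nM HPGD preincubated 15 min at room temperature with compound in 50 mM Tris-HCl pH 8, 0.01% Tween 20. Started with 1 mM NAD+ and 30 uM prostaglandin E2; NADH fluorescence (360/450 nm) read 5 times over 30-s intervals, last minus first.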
# KDM4E inh = inhibitors of human JMJD2E histone demethylase | B2RXH2 | Potency, µM (highest dose often 57.1 µM), without a hit: at the highest dose activity change, negative = inhibition, hits mostly inhibitors | JMJD2E catalytic domain, FDH-coupled NADH fluorescence (FDH is formaldehyde dehydrogenase) | 230,000 tested, 1.6% active | AID 2147;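 note: potency is the fitted concentration of half-maximal effect; 0% = wells with enzyme and -100% = buffer wells without enzyme; nearly all actives have a fitted effect of over 50% in size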
# Target sequence (B2RXH2 1-337 limits assumed): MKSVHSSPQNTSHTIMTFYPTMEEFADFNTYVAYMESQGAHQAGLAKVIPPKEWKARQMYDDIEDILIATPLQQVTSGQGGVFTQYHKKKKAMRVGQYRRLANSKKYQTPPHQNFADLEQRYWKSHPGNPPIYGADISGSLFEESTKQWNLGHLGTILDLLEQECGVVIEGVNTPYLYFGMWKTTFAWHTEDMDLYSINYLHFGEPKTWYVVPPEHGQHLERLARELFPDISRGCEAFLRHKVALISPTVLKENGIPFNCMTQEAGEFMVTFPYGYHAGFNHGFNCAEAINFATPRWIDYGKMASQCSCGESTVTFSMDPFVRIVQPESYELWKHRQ
# PNC assembly inh = blocks assembly of the perinucleolar compartment | activity change (PNC), negative = inhibition, % at 10 µM | PC3M PTB-GFP, PNC prevalence imaging, 16 h; active compounds read low | AID 2417 | 140,000 tested, 3.1% active;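 active = readout at or below -70, meaning at least 70% loss of cells showing the perinucleolar compartment, a nuclear body marking cancer cells; inconclusive = readout between -30 and a set limit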;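 note: plate controls were DMSO wells for no effect and camptothecin positive control wells for full effect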
#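 Compounds are pinned in duplicate onto adhered PC3M cells stably expressing GFP-tagged PTB and incubated 16 h at 37 C. Cells are then fixed, nuclei stained with Hoechst, and PNC-positive cells counted.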
# ALDH1A1 inh = ALDH1A1 (human) enzyme inhibition | P00352 | Purified ALDH1A1, NADH fluorescence, propionaldehyde substrate | Potency, µM (highest dose often 75.3 µM), for the others: at the highest dose activity, negative = inhibition, hits mostly inhibitors | 220,000 tested, 7.3% active | AID 1030;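 note: potency is the fitted concentration of half-maximal effect; plate controls were no enzyme wells and a reference inhibitor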
# An asterisk follows results filed as active; ? = inconclusive; nt = not tested or not shown; [ ] = dose if it differs, or a comment. Compounds with a hit are over-represented: about 11% of the library has one in this group of screens. Unless noted, calls come from the whole dose curve; as a rule, active = well fitted inhibition curve with a large enough effect (not every such curve was filed as active); inconclusive = small, poorly fitted or top-dose-only effect, or another doubt; inactive = no such curve, though single readings can be large or run the other way. Unless noted, % is set by controls: 0 for no effect and ±100 for the full control effect.
SMILES,HPGD inh,KDM4E inh,PNC assembly inh,ALDH1A1 inh
CCN(CC)c1ccc(CN(C(=O)c2cc(OC)c(OC)c(OC)c2)C2CCS(=O)(=O)C2)cc1 (centres undefined),-18.2%,-1.1%,-21.0,7.0%
Cc1ccc(S(=O)(=O)N(C)CC(=O)OCc2nnc(-c3ccccc3)o2)cc1,25.1µM*,-1.4%,-6.9,?
O=C(O)CCC(=O)NCc1ccc(F)cc1,-0.5%,-3.4%,17.5,5.9%
CCOC(=O)c1sc(N)c(C(=O)Nc2ccccc2)c1C,nt,-7.8%,nt,11.2µM*
CCCCCCN1CC(C(=O)OCC)C(=O)C1=O (centres undefined),-15.8%,13.3%,12.2,?
Cc1cc(C)c(C(N)=O)c(Nc2cccc3ccccc23)n1,-5.2%,3.3%,15.2,-7.4%
CCOc1ccccc1NC(=O)NCc1ccco1,nt,3.2%,nt,nt
COc1ccc(OC)c(N2Cc3ccccc3C2)c1,-18.5%,-6.2%,?,-19.0%
CC(C)Cn1c(SCC(=O)N2CCN(C(=O)c3ccco3)CC2)nc2ccccc2c1=O,nt,1.1%,nt,31.6µM*
CSc1nnc2n(-c3ccccc3)c(=O)c3c4c(sc3n12)CCC4,-7.5%,-0.2%,14.7,-10.6%
Cn1ncc(Cl)c1C(=O)NC(=S)Nc1sc2c(c1C#N)CCCCC2,25.1µM*,12.1%,84.8,?
Cc1cc2c(cc(C(=O)NCc3cccnc3)n2Cc2ccc(Cl)cc2)o1,17.8µM*,?,-2.3,6.31µM*
Cc1c(NS(C)(=O)=O)cccc1-c1nc2cccnc2s1,nt,-26.9%,nt,nt
CC1(C)CC(NC(=O)c2sc3cc(Cl)ccc3c2Cl)CC(C)(C)N1,nt,2.4%,nt,-12.3%
CCOC(OCC)P(=O)(O)CCCNCc1ccc(Cl)c(Cl)c1,-1.6%,-23.0%,nt,1.7%
CC(C)=CCC(C)(C)/C=N/NC(N)=O,nt,1.1%,nt,nt
CNc1ncnc2c1ncn2[C@@H]1O[C@H](COP(=O)(O)O)[C@@H](O)[C@H]1O,nt,nt,nt,2.7%
FC(F)Oc1ccc(NC(=S)NCc2ccccc2)cc1Cl,14.1µM*,-8.4%,-1.0,?
O=C1NC(=O)/C(=C\c2ccc(O)cc2O)S1,nt,15.8µM*,nt,-15.2%
Nc1nc(-c2cccnc2)cc(-c2cc(-c3cccnc3)nc(N)n2)n1,-7.2%,nt,nt,5.6%[13.5 µM]
Cc1cc(C)nc(NS(=O)(=O)c2ccc(N/C=C/C(=O)c3ccc(Cl)cc3)cc2)n1,-17.3%,22.4µM*,-14.4,-2.5%
Cc1cc(C)n(C(C[N+](=O)[O-])c2ccc(Cl)cc2)n1 (centres undefined),7.94µM*,-3.4%,?,?
Cc1cccc(-c2noc(CCC(=O)NCC3CCCO3)n2)c1 (centres undefined),25.1µM*,-0.3%,14.7,0.9%
c1ccc(CN(CCN(Cc2ccccn2)Cc2ccccn2)Cc2ccccn2)nc1,nt,nt,nt,-14.1%
CN1Cc2c(N)cccc2[C@H](c2ccccc2)C1,-13.1%,4.5%[25.5 µM],nt,7.6%[20.9 µM]
SMILES,HPGD inh,KDM4E inh,PNC assembly inh,ALDH1A1 inh
COC(=O)Cn1c(=NC(=O)c2ccc(Cl)s2)sc2cc(C)ccc21,?,-0.3%,-119.4*,?
Cc1nnc2sc(SCc3ccc(Br)cc3)nn2c1=O,nt,-0.3%,nt,0.9%
CCOC(=O)C(=CNc1ccc(NC2=NCC(C)S2)cc1)C(=O)OCC (centres undefined),14.1µM*,-12.6%,?,3.0%
Cc1sc2nc(SC3CCOC3=O)n(Cc3ccccc3)c(=O)c2c1C (centres undefined),nt,0.7%,nt,15.8µM*
O=c1c2c(-c3ccco3)csc2nc(SCc2cn3cccnc3n2)n1-c1ccccc1,-18.4%,?,-3.8,?
O=C(CN1C(=O)COc2ccccc21)Nc1ccc2c(c1)OCCO2,-10.7%,1.0%,?,-8.0%
COc1ccc(-c2csc(NC(=S)NC(=O)/C=C/c3ccco3)n2)cc1OC,-23.3%,-10.3%,-105.8*,-5.4%
COc1ccccc1NC(=O)Cn1nc(C(F)(F)F)c2c1CCCC2,-13.2%,1.5%,4.4,2.0%
Nc1ncnc2c1ncn2[C@H]1O[C@@H](C(=O)OCCO)[C@@H](O)[C@H]1O,-2.8%,nt,nt,11.3%[13.5 µM]
C/C(=N\NC(=O)c1ccccc1)c1cc2cc([N+](=O)[O-])ccc2oc1=O,25.1µM*,-0.6%,?,-14.7%
CCOC(=O)C1(CC)NC(c2ccco2)C2C(=O)N(CC)C(=O)C21 (centres undefined),-13.5%,-1.0%,?,9.8%
CC(=O)NCC(=O)OCC(=O)N1c2ccccc2Sc2ccccc21,nt,-4.4%,nt,25.1µM*
Cc1cc(C(=O)N/N=C/c2cccc([N+](=O)[O-])c2O)n[nH]1,-10.9%,12.6µM*,24.9,-7.5%
O=C(C1=NN[C@@H]2C(=O)N(c3ccccc3C(F)(F)F)C(=O)[C@H]12)c1ccc2ccccc2n1,-8.1%,-4.7%,-23.7,7.7%
Cc1noc2c1C(c1ccc(N(C)C)cc1)C1=C(CC(C)(C)CC1=O)N2 (centres undefined),-16.7%,?,64.0,22.4µM*
CCOC(=O)C1=C(c2ccccc2)NC(=O)NC1c1ccc(OC)cc1 (centres undefined),nt,-6.0%,nt,-13.7%
O=C(NNC(=S)Nc1ccc(F)cc1)C1CC1c1ccc(Cl)cc1 (centres undefined),15.8µM*,-4.2%,-18.0,0.6%
CCOC(=O)c1c(N)sc(C(=O)N2CCCCC2)c1C,8.91µM*,0.1%,31.4,?
Cc1cccc(-n2c3nc(=O)[nH]c(=O)c-3cc3cc([N+](=O)[O-])ccc32)c1,-32.5%,?,-15.7,5.2%
CC1(C)CC(N2CCCC2)=CC(=[N+]2CCCC2)C1,-12.5%,-9.7%,?,-5.5%
Cc1cc(NC(=O)CCc2ccc(S(=O)(=O)N3CCOCC3)cc2)n(-c2ccccc2)n1,-7.5%,-3.2%,-100.0*,1.6%
CCOC(=O)CSC1=NC(=O)/C(=C\c2ccc(OC(C)=O)cc2)S1,25.1µM*,-0.8%,4.4,-7.4%
CC(=O)C1=NN(c2ccc(Cl)cc2)C(c2ccc3c(c2)OCO3)N(C(C)=O)N1C (centres undefined),nt,-9.8%,nt,-6.6%
COc1cccc2c1NC(C(=O)O)C1CC=CC21 (centres undefined),?,?,-10.2,8.91µM*
CC1=NN(c2ccccc2)C(=O)/C1=C/c1cccs1,31.6µM*,?,?,14.1µM*
SMILES,HPGD inh,KDM4E inh,PNC assembly inh,ALDH1A1 inh
COc1ccc(-n2c(SCC(=O)NNC(=O)c3ccc(C)cc3)nnc2-c2ccncc2)cc1,-11.3%,2.4%,-15.5,-11.8%
COc1nc(C)ccc1-c1noc(-c2ccccn2)n1,22.4µM*,3.5%,5.5,-6.5%
CC1=NN(Cc2ccccc2)C(=O)C1C(c1ccccc1)C(C#N)C#N (centres undefined),31.6µM*,-3.3%,102.3,?
CC(C)CN=Cc1c(O)c([N+](=O)[O-])cc2oc3c(c12)CCCC3,-15.1%,12.6µM*,-0.5,28.2µM*
O=C(CCNC(=O)Cn1ccc2ccccc2c1=O)NCCc1ccc(Cl)cc1,-8.8%,?,-13.9,9.6%
CC(C)[C@H]1COC(c2cccc([N+](=O)[O-])c2)=N1,-5.6%,nt,nt,-9.7%[120 µM]
Cn1nnnc1SCC(=O)NC1CCCc2ccccc21 (centres undefined),nt,-0.3%,nt,-2.1%
CC(C)N(C(=O)COC(=O)c1ccccc1C(=O)c1ccc(Cl)c([N+](=O)[O-])c1)C(C)C,nt,3.4%,nt,-9.3%
O=C(O)CCc1ccc(-c2cccs2)n1-c1ccc(C(=O)O)cc1,-10.8%,?,-4.2,12.6µM*

# Screening data (PubChem)
